Screens from PubChem BioAssay.
UBC13 polyUb = human UBC13 polyubiquitination inhibition; UBC13 polyubiquitin chain formation, TR-FRET; inhibition, % at 20 µM; 330,000 compounds, 0.47% hits; P61088; in the data active = inhibition above about 45%, passing the limit was not always enough
Target sequence (P61088 whole entry, looked up): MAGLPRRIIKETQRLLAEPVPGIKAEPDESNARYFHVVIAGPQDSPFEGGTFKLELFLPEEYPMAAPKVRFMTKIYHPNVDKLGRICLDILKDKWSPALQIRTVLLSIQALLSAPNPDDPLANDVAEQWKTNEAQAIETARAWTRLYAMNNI
MEKK2 mut-MEK5 = signal of MEK5 binding to mutant human MEKK2 PB1 domain. percent response, % at 10 µM. bead flow cytometry, Alexa488-MEK5 binding to MEKK2 mutant. 290,000 compounds, 0.35% hits; in the data active = percent response above about 24%, passing the limit was not always enough
MEKK2wt PB1 HTS = raises or lowers MEK5 binding to wildtype human MEKK2 PB1 domain; binding response (% of control), % at 10 µM; bead flow cytometry, Alexa488-MEK5 binding to MEKK2 WT; actives lie on both sides; 290,000 compounds, 1.1% hits; in the data active = binding response below about 67% or above about 130%
MEKK3 PB1 HTS = raises or lowers MEK5 binding to the human MEKK3 PB1 domain; Q99759; bead-based flow cytometry, Alexa488-MEK5 binding to MEKK3; actives lie on both sides; 0 = blocked by unlabeled MEK5, 100 = vehicle; binding response (% of control), % at 10 µM; 290,000 compounds, 1.4% hits; AID 1529;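 active = binding response more than 3 SD above or below the average of its plate-row segment, actives on both sides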;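 note: Alexa488 bead fluorescence after subtracting the streptavidin-only scavenger bead signal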
Rce1 inhib = blocks yeast Ras-converting enzyme. yeast membranes, quenched prenylated peptide cleavage fluorescence. calls only. 290,000 compounds, 0.27% hits. AID 2563;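 active = fall in fluorescence gain of 50% or more versus controls, with final raw signal at or below 3038400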;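 note: plate controls were neutral control wells for no effect and wells lacking membranes for full effect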
Target sequence (Q03530 whole entry, looked up): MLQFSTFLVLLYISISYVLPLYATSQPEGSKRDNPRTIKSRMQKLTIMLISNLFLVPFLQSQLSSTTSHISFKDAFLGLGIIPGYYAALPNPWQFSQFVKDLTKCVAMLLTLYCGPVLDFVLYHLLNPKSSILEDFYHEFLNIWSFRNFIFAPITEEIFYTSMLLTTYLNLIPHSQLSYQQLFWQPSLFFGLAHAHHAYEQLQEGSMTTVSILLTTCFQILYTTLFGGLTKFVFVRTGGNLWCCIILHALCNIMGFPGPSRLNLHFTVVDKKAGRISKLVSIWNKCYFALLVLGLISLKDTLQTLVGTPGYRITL
MEKK2wt confirm = raises or lowers MEK5 binding to wildtype human MEKK2, retest | binding response (% of control), % at 10 µM | shares compounds with MEKK3 PB1 HTS | bead flow cytometry, Alexa488-MEK5 binding to MEKK2 WT; actives lie on both sides | 5,900 compounds, 2.4% hits | AID 1892; in the data active = binding response below about 16% or above about 210%; inactive = in between
MEKK2mut confirm = signal of MEK5 binding to mutant human MEKK2, retest | shares compounds with MEKK3 PB1 HTS | bead flow cytometry, Alexa488-MEK5 binding to MEKK2 mutant | percent response, % at 10 µM | 5,900 compounds, 2% hits | AID 1893; in the data active = percent response mostly above about 71%, no sharp cut-off; inactive = mostly below about 38%;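 note: higher means compound restores mutant binding toward wildtype level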
MEKK3 confirm = confirmation of inhibitors of MEK5 binding to human MEKK3; AID 1894; 5,900 compounds, 1.8% hits; shares compounds with MEKK3 PB1 HTS; bead flow cytometry, Alexa488-MEK5 binding to MEKK3; hits give low values; binding response (% of control), % at 10 µM;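 active = binding response below 72% of control, or above a set upper limit, though filed actives all read lower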;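 note: 100% = DMSO only wells and 0% = binding blocked by excess unlabeled MEK5; lower values mean stronger disruption of MEK5 binding to MEKK3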
* marks the source's active call; other numbers are inactive results; i = inactive; / = no result given; [ ] = another dose, or the depositor's remark. Compounds with a hit are over-represented: about 2.5% of the library has one in this group of screens.

SMILES	UBC13 polyUb	MEKK2 mut-MEK5	MEKK2wt PB1 HTS	MEKK3 PB1 HTS	Rce1 inhib	MEKK2wt confirm	MEKK2mut confirm	MEKK3 confirm
CCNC(=O)c1ccccc1NC(=O)c1cccc(S(=O)(=O)N2CCOCC2)c1	-16	-1	96	94	i	/	/	/
O=C(O)c1cc(Nc2cc(Cl)c3nonc3c2[N+](=O)[O-])ccc1O	-52	1	99	98	i	/	/	/
O=C(CSc1ccc(-c2nc3ccccc3[nH]2)cn1)Nc1ccc(S(=O)(=O)N2CCCC2)cc1	1	-2	107	97	i	/	/	/
O=C(CSc1nnnn1-c1ccc(F)cc1)NCc1cccs1	12	-2	93	90	i	/	/	/
Cc1cc(=O)[nH]c(N/N=C/C2=C(N3CCOCC3)C(=C\c3ccc(Cl)cc3)/CC2)n1	-32	2	112	135*	i	101	-2	101
COc1cc(C(CCN2CCCC2)c2c(OC)cc(OC)c3c(C)cc(=O)oc23)cc(OC)c1OC (configuration not stated)	13	7	108	103	i	/	/	/
Cc1cccc(/C=C/C(=O)c2ccc(N3CCOCC3)cc2)c1	-15	86*	/	81	i	101	-1	101
CCOc1ccc(CCNC(=O)COC(=O)c2ccc(S(=O)(=O)N3CCCC3)cc2)cc1OCC	-3	/	/	/	i	/	/	/
CN(Cc1ccccc1)S(=O)(=O)c1ccc2c(c1)n(C)c(=O)c(=O)n2C	-2	32	120	130*	i	97	0	97
CCc1ccc(-c2nc(CN3CCC(C(=O)NCc4ccccc4OC)CC3)c(C)o2)cc1	19	16	156*	104	i	114	3	104
O=C(/C=C/c1cccs1)N1CCN(c2ccc(F)cc2)CC1	2	-30	62*[inhibitor]	76	i	100	0	100
CCOC(=O)C1=C(CC)Nc2ccccc2N=C1NC(=O)Nc1ccc(Cl)c(Cl)c1	-6	20	145*	97	i	148	-7	98
CCC(=O)N(Cc1cc2ccccc2[nH]c1=O)c1ccccc1OC	5	0	101	101	i	/	/	/
Cc1ccc(Nc2ncnc3c2nnn3Cc2ccccc2)cc1	10	29	134	132*	i	104	1	103
CC1(C)CC(=O)C(C=Nc2ccncc2)=C(O)C1	0	-23	-7.0*[inhibitor]	0.0*[inhibitor]	i	98	-6	96
O=C(O)C1CC=CCC1C(=O)NCc1ccc(Cl)c(Cl)c1 (configuration not stated)	-1	/	/	/	/	/	/	/
CC1(C)CC(=O)C=C(Nc2ccc(Cl)c(Br)c2)C1	-6	7	112	108	i	/	/	/
CCCCNC(=S)NC(C)(C)CO	-8	1	107	105	i	/	/	/
O=C(O)COc1ccccc1/C=N/NC(=O)c1cccc(S(=O)(=O)N2CCOCC2)c1	-2	-5	93	96	i	/	/	/
CN(C(=O)c1cccs1)C1(C)CCS(=O)(=O)C1 (configuration not stated)	2	4	101	99	i	/	/	/
Cc1ccc(OCCNC(=O)CNC(=O)c2ccc(Cl)c([N+](=O)[O-])c2)cc1	4	/	/	/	/	/	/	/
O=C(Cc1cccs1)N1CCN(S(=O)(=O)c2ccc(Br)cc2)CC1	-9	-8	98	100	i	/	/	/
Nc1cc(=O)[nH]c(SCC(=O)Nc2cc([N+](=O)[O-])ccc2Cl)n1	-4	4	117	138*	/	101	2	103
C/C(=N\NC(=O)C1CC1)c1ccc2c(c1)OCCO2	-10	-46	6.0*[inhibitor]	4.0*[inhibitor]	i	109	7	105
CCCN(Cc1cc2cc(C)ccc2[nH]c1=O)S(C)(=O)=O	1	5	120	128*	i	101	3	103
SMILES	UBC13 polyUb	MEKK2 mut-MEK5	MEKK2wt PB1 HTS	MEKK3 PB1 HTS	Rce1 inhib	MEKK2wt confirm	MEKK2mut confirm	MEKK3 confirm
C/C(=N\Nc1ccc2nncn2n1)c1ccc(Br)s1	-2	2	103	102	i	/	/	/
O=C(c1cc(Cl)ccc1Cl)N1CCOCC1	5	-21	-4.0*[inhibitor]	0.0*[inhibitor]	i	106	13	102
C=CCS/C(N)=N\N=C\c1c(O)ccc2ccccc12	18	24	131	139*	i	107	5	106
c1ccc(CCNCCCOc2cccc3ccccc23)cc1	22	33*	161*	118	i	151	37	108
CCOC(=O)c1ccc(-c2ccc(/C=N/NC(=O)CN(c3ccccc3Cl)S(C)(=O)=O)o2)cc1	-19	2	110	141*	i	98	-6	102
CC(C)COc1ccc(CN=C(N)N=C(N)N)cc1Cl	18	25	139*	106	i	112	1	89
O=C(NCc1ccccc1C(F)(F)F)C1CC(c2ccc(C(F)(F)F)cc2)=NO1 (configuration not stated)	-4	-2	103	81*[inhibitor]	i	101	1	99
COc1ccc(CN2CCc3ccccc3C2)cc1Br	0	2	102	106	/	/	/	/
CC(=O)N1CCN(Cc2nc3cc([N+](=O)[O-])ccc3n2C)CC1	1	-2	100	96	i	/	/	/
CCN(CC)CCN(C(=O)c1ccc(C(=O)c2ccccc2)cc1)c1nc2ccc(OC)cc2s1	12	37*	172*	113	i	163	31	105
COc1cc(SC)ccc1C(=O)N(Cc1ccccc1)c1ccccn1	-5	-23	91	96	i	/	/	/
CN1CCN(c2ccc(NC(=O)c3cccc(OCc4ccccc4)c3)cc2)CC1	32	/	/	/	i	/	/	/
S=c1[nH]c2ccc3ccccc3c2[nH]1	-8	-2	93	97	i	/	/	/
C#CCN1C(=O)C(O)(CC(=O)c2cccc(OC)c2)c2ccccc21 (configuration not stated)	7	-18	1.0*[inhibitor]	1.0*[inhibitor]	i	108	6	103
